Where “and” joins values, the source holds several entries; their conditions need not be identical. Equal entries are not always repeated. Calls of active or inactive are those of the source. Rule for the calls: active = hit-call score of the fitted dose curve at least 0.9, where 1 is the maximum; inactive = score below 0.9.
assay: CCTE_Shafer_MEA_dev_per_burst_spike_percent: CCTE's Neural Network Formation Assay for Percent of Spikes in a Burst, Shafer Lab (AID 2284032)
Procedure: CCTE_Shafer_MEA_dev assay is conducted using Axion Biosystems 48 well microelectrode array (MEA) plates and Maestro recording system. Each well of the MEA plate contains a grid of 16 microelectrodes embedded in the culture surface. Electrically active cells, such as neurons, can be cultured over the electrodes, and electrical activity in these cells can be recorded extracellularly. The spontaneous firing of neurons is captured from each electrode on a microsecond timescale providing both temporally and spatially precise data. […] The CCTE_Shafer_MEA_dev assay uses primary cultures of rat cortical neurons. Recordings are made on days post-plating 5, 7, 9 and 12. As these cultures mature over time, neural networks develop functional activity and form cohesive networks in which electrical activity can be highly coordinated. CCTE_Shafer_MEA_dev_per_burst_spike_percent is 1 of 19 assay components of the CCTE_Shafer_MEA_dev assay. It measures the percentage of spikes (action potential firings) in a single-electrode burst (temporally-clustered group of spikes) as the total number spikes in bursts divided by the total number of spikes during a recording in a microelectrode array (MEA) using Axion Biosystems Maestro 768 channel amplifier with the AxIS adaptive spike detector. The percent of spikes in bursts is averaged across the actively bursting electrodes to report a well-mean value. To collapse across multiple recordings made on days post-plating 5, 7, 9 and 12, the trapezoidal area-under-the-curve of the component is calculated.Data from the assay component CCTE_Shafer_MEA_dev_per_burst_spike_percent was analyzed into 1 assay endpoint. This assay endpoint, CCTE_Shafer_MEA_dev_per_burst_spike_percent, was analyzed in the negative analysis fitting direction relative to DMSO as the negative control and baseline of activity. Using a type of functional reporter, gain or loss-of-signal activity can be used to understand electrical activity.
On the day prior to culture, each well was coated thoroughly with 150 uL of 0.05% polyethyleneimine (PEI, Sigma Cat P3143) in 50 mM HEPES (Sigma Cat H7523) at a pH of 8. The plate was incubated at 37C for one hour. PEI was rinsed out with 500 uL of sterile water three times. Plates were stored at 4C until the day of culture. This culture was plated at a seeding density of 1.5 x 10^5 cells/well on a 48-well MEA plate, prepared as described above. Cells were administered via a 25 uL media/laminin ([…]; Sigma Cat L2020-1MG) drop directly onto the microelectrode array, as adding the cells with the laminin results in better attachment than pre-coating with laminin. After 2 hours, an additional 475 uL of cortical media was added and the cells returned to the incubator. Exposure starts at day 0 of plating and is continued over twelve days of network development until the experiment is terminated. Cells are fed with fresh medium on DIV 5 and 9, following the recordings on those days. The entire volume of media in the well is exchanged and any vehicle or compound treatment is renewed. Complete details are found in OP-NHEERL/ISTD/SBB/TJS/2015-03-r0 (available on request, email shafer.tim@epa.gov). Measurement of the electrical activity is non-invasive, and recordings can be made from the same plate over multiple different days of the culture. In cortical neurons, this allows for the measurement of extracellular action potentials over the period during which networks form in the MEA plate.

SMILES	outcome	AC50
CCCC(CCC)C(=O)O	inactive	
Nc1ccn([C@@H]2O[C@H](CO)[C@@H](O)[C@@H]2O)c(=O)n1		138 nM (active) and 298 nM (active)
NCC(F)(F)C(F)(F)C(F)(F)C(F)(F)F	inactive	
CCN(CC)C(=S)SSC(=S)N(CC)CC		143 nM (active) and 47.8 nM (active)
c1ccc2c(c1)-c1cccc3c1c-2cc1ccccc13	inactive	
COc1cc2c(c(OC)c1OC)-c1ccc(OC)c(=O)cc1[C@@H](NC(C)=O)CC2		0.0285 µM (active)
OC(O)(C(F)C(O)(O)C(F)(F)F)C(F)(F)F	inactive	
OC(Cn1cncn1)(Cn1cncn1)c1ccc(F)cc1F	inactive	
FC(F)(F)C(F)(F)C(F)(F)C(F)(F)C(F)(F)C(F)(F)I	inactive	
CC[C@H](C)C(=O)O[C@H]1C[C@H](O)C=C2C=C[C@H](C)[C@H](CC[C@@H](O)C[C@@H](O)CC(=O)O)[C@H]21		1.92 µM (active)
Cn1cc[nH]c1=S	inactive	
O=C(Cl)C(F)(F)C(F)(F)C(F)(F)C(=O)Cl		15 µM (active)
FC(F)(F)COC(OCC(F)(F)F)OCC(F)(F)F	inactive	
CCOc1ccc2[nH]cc(C(=O)NCc3ccccc3)c(=O)c2n1	inactive	
c1ccc2cc3ccccc3cc2c1	inactive	
C[C@]12C=CC(=O)C=C1CC[C@H]1[C@@H]3C[C@@H](O)[C@](O)(C(=O)CO)[C@@]3(C)C[C@H](O)[C@@]12F	inactive	
OCCC(F)(F)C(F)(F)C(F)(F)C(F)(F)F	inactive	
NNC(=O)c1ccncc1	inactive	
NC(=O)N1c2ccccc2C=Cc2ccccc21	inactive	
